Screens: PubChem, The Scripps Research Institute Molecular Screening Center
TEAD-YAP block: TEAD-YAP interaction inhibition, primary screen, TEAD-YAP interaction inhibitor project, luminescence, HEK-TIYL cells; TEAD-Gal4/YAP UAS-luciferase luminescence; inhibition, % at 9.12 µM; actives 1.4% (n = 640,000); in the data active = inhibition above about 32%;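 note: 0% = median of test compound wells and 100% = reference inhibitor wells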
FBW7 activator: FBW7 E3 ligase activators, primary screen, biochemical, AlphaScreen, human; normalized activity (activation), % at 26.1 µM; AlphaScreen FBW7–phospho-cyclin E peptide binding, activator screen; F-box/WD repeat-containing protein 7 (Homo sapiens), Q969H0; AID 1259310, 2017; actives 0.13% (n = 650,000); in the data active = normalized activity above about 1.9%;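 note: purified mutant Fbw7 with reduced substrate affinity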
Target sequence (Q969H0 whole entry, looked up): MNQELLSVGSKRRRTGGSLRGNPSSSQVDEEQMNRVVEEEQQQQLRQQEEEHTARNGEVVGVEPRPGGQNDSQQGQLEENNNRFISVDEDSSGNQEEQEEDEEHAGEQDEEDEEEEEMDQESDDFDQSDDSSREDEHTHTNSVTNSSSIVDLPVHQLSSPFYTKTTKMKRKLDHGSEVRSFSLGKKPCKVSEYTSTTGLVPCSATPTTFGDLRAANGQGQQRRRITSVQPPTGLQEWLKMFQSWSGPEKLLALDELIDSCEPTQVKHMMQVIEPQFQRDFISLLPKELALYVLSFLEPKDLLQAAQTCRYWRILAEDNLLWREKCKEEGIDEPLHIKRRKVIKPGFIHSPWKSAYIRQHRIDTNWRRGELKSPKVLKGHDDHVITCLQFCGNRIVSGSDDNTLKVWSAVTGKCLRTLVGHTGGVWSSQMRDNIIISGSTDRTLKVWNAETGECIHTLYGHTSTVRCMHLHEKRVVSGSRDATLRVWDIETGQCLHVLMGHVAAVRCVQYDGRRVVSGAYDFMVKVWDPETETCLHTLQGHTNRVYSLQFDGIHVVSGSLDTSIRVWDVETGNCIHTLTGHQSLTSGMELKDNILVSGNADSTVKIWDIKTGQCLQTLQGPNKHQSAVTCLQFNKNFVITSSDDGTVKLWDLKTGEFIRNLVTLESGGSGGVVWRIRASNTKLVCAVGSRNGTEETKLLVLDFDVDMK
GPR151 ag: activators of human GPR151, primary screen, cell-based, PathHunter beta-arrestin, luminescence; G-protein coupled receptor 151 (Homo sapiens), Q8TDV0; PathHunter beta-arrestin GPR151 cells; activation, % at 11.2 µM; actives 1% (n = 650,000); AID 1508602, 2020; in the data active = activation above about 4.9%;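 note: 0% = median of compound wells and 100% = cells with positive control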
MITF primary: MITF inhibitors, primary screen, biochemical, AlphaScreen, human; Microphthalmia-associated transcription factor (Homo sapiens), O75030; AlphaScreen MITF homodimerization, bead proximity signal; inhibition, % at 2.6 µM; actives 0.91% (n = 650,000); AID 1259374, 2018; in the data active = inhibition above about 50%;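 note: 0% = vehicle wells with protein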
GPR151 confirm: GPR151 activators, triplicate retest, confirmation, cell-based, PathHunter beta-arrestin, luminescence | activation, % at 11.2 µM | GPR151 PathHunter beta-arrestin cells, 90 min; % of EA-reagent control over plate median | AID 1508609, 2020 | shares compounds with GPR151 ag | 6,700 tested, under 10 active;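 active = mean percent activation across replicates above the confirmation screen cutoff of 4.91%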
GPR119 counter: GPR119 activators in beta-arrestin cells, counter-screen for GPR151 activator project, cell-based, PathHunter beta-arrestin, luminescence, triplicate. actives 0.3% (n = 6,700). activation, % at 11.2 µM. 90 min; 0 = compound-well median, 100 = enzyme-acceptor control. shares compounds with GPR151 ag. AID 1508611, 2020;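 active = mean percent activation in the counterscreen above 29.09%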;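 note: counterscreen on off-target GPR119 to flag nonselective hits from the GPR151 activator screen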
* = called active by the depositor; i = inactive; x = no result given. Compounds with a hit are over-represented: about 3.4% of the library has one in this group of screens.

SMILES	TEAD-YAP block	FBW7 activator	GPR151 ag	MITF primary	GPR151 confirm	GPR119 counter
CCOC(=O)C1CCCN(C(=O)c2cc3c(=O)[nH]c4ccccc4c3s2)C1 (stereo unspecified)	12	0	1	5	x	x
COc1ccc(CCNS(=O)(=O)c2ccc(OC)c(Cl)c2)cc1	0	0	0	11	x	x
CCOC(=O)N1CCN(CC(O)COc2ccc([N+](=O)[O-])cc2)CC1 (stereo unspecified)	-4	0	5.4*	-12	1	19
Cc1ccsc1/C=C1\SC(=N)N(c2ccc(F)cc2)C1=O	-14	0	23*	-8	0	-4
CS(=O)(=O)N(CC(=O)N1CCC(C(N)=O)CC1)c1ccc(Oc2ccccc2)cc1	-8	0	5.0*	-2	-1	-6
CC(C)C1Nc2c(C(=O)O)cccc2C2C=CCC21 (stereo unspecified)	1	0	-1	17	x	x
CCC(=O)N1CCc2cc(-c3nc(N)sc3C)ccc21	10	0	-2	14	x	x
CCCS(=O)(=O)N1CCCC(C(=O)NC2CCC(C)CC2)C1 (stereo unspecified)	-17	1	-1	-11	x	x
CCCCOC(=O)Cc1c(C)nc(SCc2ccccc2)[nH]c1=O	3	0	-1	-1	x	x
CCc1c(C)nc(SCCc2ccccc2)[nH]c1=O	-9	0	5.4*	4	-1	-12
Cc1nn(CCC(=O)Nc2ccc(F)cc2)c(C)c1C	-5	0	-2	0	x	x
CCOC(=O)c1cccc(NC(=O)/C(=C\c2ccccc2)NC(=O)c2ccccc2)c1	10	0	0	-5	x	x
O=C(/C=C/c1ccc(Br)o1)Nc1ccccc1Cl	-45	0	2	-14	x	x
CN(C)c1ccc(-c2cnc3ccc(NCc4ccccn4)nn23)cc1	9	0	1	-2	x	x
N=c1c2cn[nH]c2nc(SCC(=O)c2ccc(Cl)cc2)n1-c1ccc(Br)cc1	-7	0	1	5	x	x
Cc1nc(C(C)NC2CCN(c3cccc(NC(=O)c4ccncc4)c3)CC2)cs1 (stereo unspecified)	-23	0	-1	-3	x	x
COc1ccc(C(=O)NC(=S)NCc2ccccc2)cc1	-2	0	11*	17	0	-2
Cc1nc(NC(=O)CSc2nnc(C(C)C)n2C)sc1C	-12	0	0	9	x	x
O=C(c1ccc(-n2cnnn2)cc1)N1CCCc2ccccc21	0	0	5.0*	-10	0	-8
CC1=C(C(=O)N2CCOCC2)C(c2ccc(O)cc2)NC(=S)N1 (stereo unspecified)	7	1	8.8*	5	-1	-9
CCCCC1=CC2=CC(=O)C(C)(OC(=O)CCc3ccccc3)C(=O)C2=CO1 (stereo unspecified)	x	0	8.4*	3	0	4
COc1ccc(N)c2nc3ccccc3nc12	-4	0	-1	3	x	x
O=C(O)c1ccc(NS(=O)(=O)/C=C/c2ccccc2)cc1	-1	0	7.0*	15	-1	-9
N#Cc1c(NC(=O)c2cc3ccccc3oc2=O)sc2c1CCCCCC2	7	0	0	38	x	x
COc1ccc(-c2cncc(-c3cc(Nc4ncccn4)nc(C)n3)c2)cc1	-1	0	6.9*	3	-1	0
COc1cc(/C=N/NC(=O)c2cc(Br)ccc2OC(C)C)ccc1O	14	1	3	17	x	x
O=C(Nc1ccc(N2CCOCC2)cc1)C1CCN(c2ccc(Cl)nn2)CC1	9	0	6.0*	9	0	5
N#CCOc1ccc2c(=O)c(Oc3ccccc3Cl)coc2c1	7	0	5.6*	8	1	19
CCN(CC)c1c(-c2ccccc2)c2cc(Br)ccc2[nH]c1=O	17	0	5.9*	9	0	7
